Broadly, the inhibition is the drop in the measured response relative to a control, in per cent.

The target of test [1] is T1, Serine/threonine-protein kinase D2 (Homo sapiens) (UniProt Q9BZL6).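 Note: mean value of PRKD2 inhibition, from the GSK PKIS screening panel.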
T1 sequence (whole entry): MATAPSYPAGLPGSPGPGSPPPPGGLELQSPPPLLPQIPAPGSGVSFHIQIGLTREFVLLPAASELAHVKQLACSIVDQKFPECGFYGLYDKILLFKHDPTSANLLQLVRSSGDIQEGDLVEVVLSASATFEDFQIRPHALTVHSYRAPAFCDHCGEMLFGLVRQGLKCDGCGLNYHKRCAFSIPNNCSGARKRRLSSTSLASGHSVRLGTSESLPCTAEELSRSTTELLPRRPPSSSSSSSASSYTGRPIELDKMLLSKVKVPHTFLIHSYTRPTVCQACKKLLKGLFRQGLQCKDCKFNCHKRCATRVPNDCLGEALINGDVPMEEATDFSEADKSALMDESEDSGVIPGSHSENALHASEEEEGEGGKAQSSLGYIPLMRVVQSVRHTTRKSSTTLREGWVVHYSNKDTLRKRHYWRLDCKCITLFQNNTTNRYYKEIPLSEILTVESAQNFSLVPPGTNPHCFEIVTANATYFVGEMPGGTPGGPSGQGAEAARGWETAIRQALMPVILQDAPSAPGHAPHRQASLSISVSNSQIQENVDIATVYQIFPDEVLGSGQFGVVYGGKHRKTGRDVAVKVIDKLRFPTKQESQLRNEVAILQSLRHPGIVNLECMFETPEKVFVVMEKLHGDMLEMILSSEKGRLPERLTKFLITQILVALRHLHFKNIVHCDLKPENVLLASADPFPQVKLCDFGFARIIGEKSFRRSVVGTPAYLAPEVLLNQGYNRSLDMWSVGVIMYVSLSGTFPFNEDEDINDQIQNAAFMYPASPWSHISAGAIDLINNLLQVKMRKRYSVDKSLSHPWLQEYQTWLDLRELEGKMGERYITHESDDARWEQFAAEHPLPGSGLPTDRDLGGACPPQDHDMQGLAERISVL
To be noted: at 1 µM.

Test [2] addresses T2, Serine/threonine-protein kinase D3 (Homo sapiens) (UniProt O94806).
T2 sequence (whole entry): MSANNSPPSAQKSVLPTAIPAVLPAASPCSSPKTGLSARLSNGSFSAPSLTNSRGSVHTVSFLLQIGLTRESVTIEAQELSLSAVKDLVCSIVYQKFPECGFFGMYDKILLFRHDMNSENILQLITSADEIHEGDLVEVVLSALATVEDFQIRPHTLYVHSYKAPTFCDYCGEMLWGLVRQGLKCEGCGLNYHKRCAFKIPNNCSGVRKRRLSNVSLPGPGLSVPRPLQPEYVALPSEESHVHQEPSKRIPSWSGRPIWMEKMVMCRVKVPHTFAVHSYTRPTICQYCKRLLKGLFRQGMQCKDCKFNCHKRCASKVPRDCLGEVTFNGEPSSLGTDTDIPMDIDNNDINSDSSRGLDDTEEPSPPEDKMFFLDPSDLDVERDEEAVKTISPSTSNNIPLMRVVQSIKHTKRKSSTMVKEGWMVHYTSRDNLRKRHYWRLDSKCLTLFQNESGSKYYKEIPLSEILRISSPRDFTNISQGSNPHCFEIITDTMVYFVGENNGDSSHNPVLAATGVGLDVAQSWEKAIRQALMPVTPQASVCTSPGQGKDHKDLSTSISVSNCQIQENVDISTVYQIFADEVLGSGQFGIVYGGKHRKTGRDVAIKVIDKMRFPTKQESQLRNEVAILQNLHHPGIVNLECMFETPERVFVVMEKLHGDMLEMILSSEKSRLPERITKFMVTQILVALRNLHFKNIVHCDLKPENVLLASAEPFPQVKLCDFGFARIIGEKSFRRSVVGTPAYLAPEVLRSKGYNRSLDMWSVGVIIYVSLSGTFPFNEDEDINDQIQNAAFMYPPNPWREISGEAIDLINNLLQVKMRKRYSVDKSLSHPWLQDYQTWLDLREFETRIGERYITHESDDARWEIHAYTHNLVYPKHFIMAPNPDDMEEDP
As to conditions: at 0.1 µM.

In test [3] the target is T2, Serine/threonine-protein kinase D3 (Homo sapiens). As to conditions: at 1 µM.
In test [4] the target is T3, cGMP-dependent protein kinase 1 (Homo sapiens) (UniProt Q13976).
T3 sequence (whole entry): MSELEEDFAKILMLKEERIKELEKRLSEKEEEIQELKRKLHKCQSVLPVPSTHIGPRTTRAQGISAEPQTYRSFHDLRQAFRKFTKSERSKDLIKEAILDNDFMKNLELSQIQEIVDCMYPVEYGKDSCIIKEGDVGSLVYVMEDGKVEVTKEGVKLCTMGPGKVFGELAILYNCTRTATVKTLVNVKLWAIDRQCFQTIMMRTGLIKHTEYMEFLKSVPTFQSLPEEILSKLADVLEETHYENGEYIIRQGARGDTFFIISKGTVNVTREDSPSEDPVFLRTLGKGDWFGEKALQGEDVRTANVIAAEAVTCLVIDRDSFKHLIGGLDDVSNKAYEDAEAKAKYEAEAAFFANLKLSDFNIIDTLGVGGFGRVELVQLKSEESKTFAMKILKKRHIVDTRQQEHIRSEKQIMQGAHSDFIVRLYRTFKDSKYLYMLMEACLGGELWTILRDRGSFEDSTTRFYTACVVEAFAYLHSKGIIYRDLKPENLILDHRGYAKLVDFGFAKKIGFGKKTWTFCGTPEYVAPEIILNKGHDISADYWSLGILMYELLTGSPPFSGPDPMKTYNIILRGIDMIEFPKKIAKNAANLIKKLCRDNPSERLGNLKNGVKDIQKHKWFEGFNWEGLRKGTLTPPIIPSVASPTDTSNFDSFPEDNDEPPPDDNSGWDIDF
As to conditions: at 0.1 µM.

For test [5], the target named is T3, cGMP-dependent protein kinase 1 (Homo sapiens). As to conditions: at 1 µM.
Test [6] addresses T4, cGMP-dependent protein kinase 2 (Homo sapiens) (UniProt Q13237).
T4 sequence (whole entry): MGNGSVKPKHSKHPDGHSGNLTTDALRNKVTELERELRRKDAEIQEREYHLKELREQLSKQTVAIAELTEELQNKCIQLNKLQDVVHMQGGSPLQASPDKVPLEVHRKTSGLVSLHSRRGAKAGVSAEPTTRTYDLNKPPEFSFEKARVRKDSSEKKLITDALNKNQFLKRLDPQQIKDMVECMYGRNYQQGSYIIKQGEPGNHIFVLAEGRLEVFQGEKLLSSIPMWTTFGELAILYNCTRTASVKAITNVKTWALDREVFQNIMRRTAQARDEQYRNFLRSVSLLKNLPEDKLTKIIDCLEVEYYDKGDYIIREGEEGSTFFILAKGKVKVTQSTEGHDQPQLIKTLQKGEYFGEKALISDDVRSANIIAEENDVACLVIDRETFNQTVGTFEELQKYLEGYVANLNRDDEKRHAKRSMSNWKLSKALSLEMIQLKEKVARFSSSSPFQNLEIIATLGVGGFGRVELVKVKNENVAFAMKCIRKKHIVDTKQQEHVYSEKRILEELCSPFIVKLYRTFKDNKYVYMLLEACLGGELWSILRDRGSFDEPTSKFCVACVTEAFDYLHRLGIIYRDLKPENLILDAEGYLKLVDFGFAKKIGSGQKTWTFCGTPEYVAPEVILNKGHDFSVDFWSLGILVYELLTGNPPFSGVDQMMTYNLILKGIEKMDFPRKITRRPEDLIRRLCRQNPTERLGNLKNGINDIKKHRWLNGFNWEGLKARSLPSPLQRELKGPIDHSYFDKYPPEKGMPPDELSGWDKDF
As to conditions: at 0.1 µM.

Test [7] addresses T4, cGMP-dependent protein kinase 2 (Homo sapiens). As to conditions: at 1 µM.
In test [8] the target is T5, cAMP-dependent protein kinase catalytic subunit PRKX (Homo sapiens) (UniProt P51817).
T5 sequence (whole entry): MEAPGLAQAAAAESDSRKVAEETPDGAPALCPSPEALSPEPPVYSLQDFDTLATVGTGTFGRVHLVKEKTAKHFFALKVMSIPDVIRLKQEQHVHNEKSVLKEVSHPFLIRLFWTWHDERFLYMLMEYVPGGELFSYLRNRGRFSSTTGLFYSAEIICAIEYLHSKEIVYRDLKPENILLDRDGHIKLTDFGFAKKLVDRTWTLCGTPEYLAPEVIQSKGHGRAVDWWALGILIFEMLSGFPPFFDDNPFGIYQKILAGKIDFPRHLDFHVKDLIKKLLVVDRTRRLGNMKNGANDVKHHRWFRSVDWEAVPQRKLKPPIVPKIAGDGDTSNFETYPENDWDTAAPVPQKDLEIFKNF
As to conditions: at 0.1 µM.

Test [9] deals with T5, cAMP-dependent protein kinase catalytic subunit PRKX (Homo sapiens). To be noted: at 1 µM.
In test [10] the target is Rho-associated protein kinase 1 (Homo sapiens) (UniProt Q13464). As to conditions: at 0.1 µM.
Test [11] shares this target. To be noted: at 1 µM.
Test [12] addresses Rho-associated protein kinase 2 (Homo sapiens) (UniProt O75116). To be noted: at 0.1 µM.
The target is the same in test [13]. As to conditions: at 1 µM.
For test [14], the target named is Ribosomal protein S6 kinase alpha-1 (Homo sapiens) (UniProt Q15418). As to conditions: at 0.1 µM.
Ribosomal protein S6 kinase alpha-1 (Homo sapiens), sequence (Q15418 whole entry): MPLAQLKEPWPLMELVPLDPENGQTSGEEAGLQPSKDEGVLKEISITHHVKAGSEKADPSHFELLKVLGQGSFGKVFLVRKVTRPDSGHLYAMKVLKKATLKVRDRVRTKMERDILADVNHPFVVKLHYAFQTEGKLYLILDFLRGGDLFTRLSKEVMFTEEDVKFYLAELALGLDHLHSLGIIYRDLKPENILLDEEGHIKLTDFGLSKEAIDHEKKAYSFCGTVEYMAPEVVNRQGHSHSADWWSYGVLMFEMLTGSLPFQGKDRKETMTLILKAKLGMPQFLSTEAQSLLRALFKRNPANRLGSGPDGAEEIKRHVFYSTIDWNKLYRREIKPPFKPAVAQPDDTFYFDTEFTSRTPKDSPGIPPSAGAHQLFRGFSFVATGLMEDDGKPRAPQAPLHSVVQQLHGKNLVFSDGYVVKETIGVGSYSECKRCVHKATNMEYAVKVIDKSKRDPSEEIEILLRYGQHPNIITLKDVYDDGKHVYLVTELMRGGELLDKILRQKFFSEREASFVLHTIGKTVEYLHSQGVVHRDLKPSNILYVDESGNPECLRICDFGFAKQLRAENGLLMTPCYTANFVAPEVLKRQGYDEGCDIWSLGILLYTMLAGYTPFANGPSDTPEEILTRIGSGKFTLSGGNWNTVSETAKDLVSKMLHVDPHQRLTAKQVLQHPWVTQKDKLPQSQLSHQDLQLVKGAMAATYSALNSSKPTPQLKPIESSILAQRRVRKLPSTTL
Test [15] has the same target. To be noted: at 1 µM.
Test [16] has as its target Ribosomal protein S6 kinase alpha-3 (Homo sapiens) (UniProt P51812). To be noted: at 0.1 µM.
For test [17] the target is unchanged. As to conditions: at 1 µM.
In test [18] the target is Ribosomal protein S6 kinase alpha-2 (Homo sapiens) (UniProt Q15349). To be noted: at 0.1 µM.
Ribosomal protein S6 kinase alpha-2 (Homo sapiens), sequence (Q15349 whole entry): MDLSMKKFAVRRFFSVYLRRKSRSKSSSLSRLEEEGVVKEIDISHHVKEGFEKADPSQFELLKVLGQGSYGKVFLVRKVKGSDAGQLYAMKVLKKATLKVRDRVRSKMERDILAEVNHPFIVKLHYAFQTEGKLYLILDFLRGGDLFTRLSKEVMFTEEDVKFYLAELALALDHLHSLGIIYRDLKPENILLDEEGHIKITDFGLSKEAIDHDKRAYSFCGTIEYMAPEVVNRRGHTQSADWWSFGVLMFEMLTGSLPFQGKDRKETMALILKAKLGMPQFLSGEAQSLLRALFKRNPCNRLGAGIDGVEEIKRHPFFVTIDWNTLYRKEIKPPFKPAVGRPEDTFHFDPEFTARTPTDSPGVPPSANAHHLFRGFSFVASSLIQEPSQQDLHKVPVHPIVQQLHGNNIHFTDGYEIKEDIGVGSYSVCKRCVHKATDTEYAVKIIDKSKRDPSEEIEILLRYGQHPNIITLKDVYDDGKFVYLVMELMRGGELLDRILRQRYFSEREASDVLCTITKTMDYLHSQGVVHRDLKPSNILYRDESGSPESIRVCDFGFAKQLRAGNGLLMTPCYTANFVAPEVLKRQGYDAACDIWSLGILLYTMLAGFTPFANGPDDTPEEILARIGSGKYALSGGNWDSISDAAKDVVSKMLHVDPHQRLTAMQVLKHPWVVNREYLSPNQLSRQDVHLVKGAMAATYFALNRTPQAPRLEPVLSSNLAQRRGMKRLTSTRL
For test [19] the target is unchanged. To be noted: at 1 µM.
Test [20] concerns the target Ribosomal protein S6 kinase alpha-6 (Homo sapiens) (UniProt Q9UK32). To be noted: at 0.1 µM.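 Note: reported value is the mean inhibition of RSK4, from the GSK PKIS kinase inhibitor screen.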

Each structure is given as a SMILES string.

Rho-associated protein kinase 2 (Homo sapiens), sequence (O75116 whole entry, looked up): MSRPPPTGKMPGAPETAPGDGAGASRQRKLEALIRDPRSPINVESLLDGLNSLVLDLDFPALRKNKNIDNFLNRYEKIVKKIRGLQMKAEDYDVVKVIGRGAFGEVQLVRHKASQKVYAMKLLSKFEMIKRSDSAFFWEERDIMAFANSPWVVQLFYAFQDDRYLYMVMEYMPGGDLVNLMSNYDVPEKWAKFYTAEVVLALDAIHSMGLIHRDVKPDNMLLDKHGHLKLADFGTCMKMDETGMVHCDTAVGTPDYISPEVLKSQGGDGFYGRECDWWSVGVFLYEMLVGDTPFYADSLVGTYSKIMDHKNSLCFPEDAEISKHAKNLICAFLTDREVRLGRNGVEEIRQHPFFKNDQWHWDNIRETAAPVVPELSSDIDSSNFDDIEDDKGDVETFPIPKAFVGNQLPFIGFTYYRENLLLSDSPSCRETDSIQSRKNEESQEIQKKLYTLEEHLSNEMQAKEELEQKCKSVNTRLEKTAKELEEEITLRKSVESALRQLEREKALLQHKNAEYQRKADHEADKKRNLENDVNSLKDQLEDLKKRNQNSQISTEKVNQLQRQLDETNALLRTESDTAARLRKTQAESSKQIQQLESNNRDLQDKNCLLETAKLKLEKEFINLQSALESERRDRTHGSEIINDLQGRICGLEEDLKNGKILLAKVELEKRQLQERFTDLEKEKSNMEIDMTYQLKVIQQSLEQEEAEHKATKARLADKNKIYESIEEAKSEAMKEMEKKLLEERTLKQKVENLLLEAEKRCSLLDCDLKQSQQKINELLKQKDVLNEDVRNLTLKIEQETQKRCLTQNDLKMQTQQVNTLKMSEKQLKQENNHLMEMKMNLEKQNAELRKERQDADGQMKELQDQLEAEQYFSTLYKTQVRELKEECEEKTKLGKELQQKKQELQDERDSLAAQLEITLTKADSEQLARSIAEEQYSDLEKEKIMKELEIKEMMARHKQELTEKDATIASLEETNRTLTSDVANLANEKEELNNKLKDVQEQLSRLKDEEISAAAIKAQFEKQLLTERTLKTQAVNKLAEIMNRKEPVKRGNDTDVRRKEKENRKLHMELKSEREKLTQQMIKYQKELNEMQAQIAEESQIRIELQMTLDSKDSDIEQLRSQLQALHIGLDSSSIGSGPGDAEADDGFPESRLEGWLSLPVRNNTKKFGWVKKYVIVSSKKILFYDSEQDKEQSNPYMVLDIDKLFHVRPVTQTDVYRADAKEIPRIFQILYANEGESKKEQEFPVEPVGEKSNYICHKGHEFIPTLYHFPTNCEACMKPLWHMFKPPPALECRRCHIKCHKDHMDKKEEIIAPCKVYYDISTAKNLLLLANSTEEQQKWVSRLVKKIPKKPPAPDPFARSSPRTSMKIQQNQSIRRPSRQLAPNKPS
Ribosomal protein S6 kinase alpha-6 (Homo sapiens), sequence (Q9UK32 whole entry): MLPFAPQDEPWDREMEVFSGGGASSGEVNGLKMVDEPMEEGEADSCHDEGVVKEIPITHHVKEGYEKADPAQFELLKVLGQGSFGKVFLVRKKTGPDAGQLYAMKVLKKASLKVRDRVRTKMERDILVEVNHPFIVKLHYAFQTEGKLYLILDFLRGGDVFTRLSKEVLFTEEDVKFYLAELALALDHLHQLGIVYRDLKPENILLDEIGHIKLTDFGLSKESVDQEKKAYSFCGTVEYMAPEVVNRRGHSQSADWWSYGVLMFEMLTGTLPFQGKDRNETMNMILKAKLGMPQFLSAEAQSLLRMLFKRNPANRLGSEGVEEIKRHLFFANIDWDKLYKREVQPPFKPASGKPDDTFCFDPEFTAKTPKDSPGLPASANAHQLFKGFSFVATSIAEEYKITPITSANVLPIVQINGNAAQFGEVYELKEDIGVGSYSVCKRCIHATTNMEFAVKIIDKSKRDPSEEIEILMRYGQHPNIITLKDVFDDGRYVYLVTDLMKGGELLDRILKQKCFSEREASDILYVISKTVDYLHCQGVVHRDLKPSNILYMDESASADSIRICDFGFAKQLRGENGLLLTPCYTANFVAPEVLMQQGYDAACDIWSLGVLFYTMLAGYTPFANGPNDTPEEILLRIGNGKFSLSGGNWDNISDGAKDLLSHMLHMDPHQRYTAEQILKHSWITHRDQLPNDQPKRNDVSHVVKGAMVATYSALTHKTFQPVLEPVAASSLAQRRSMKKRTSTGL
Ribosomal protein S6 kinase alpha-3 (Homo sapiens), sequence (P51812 whole entry): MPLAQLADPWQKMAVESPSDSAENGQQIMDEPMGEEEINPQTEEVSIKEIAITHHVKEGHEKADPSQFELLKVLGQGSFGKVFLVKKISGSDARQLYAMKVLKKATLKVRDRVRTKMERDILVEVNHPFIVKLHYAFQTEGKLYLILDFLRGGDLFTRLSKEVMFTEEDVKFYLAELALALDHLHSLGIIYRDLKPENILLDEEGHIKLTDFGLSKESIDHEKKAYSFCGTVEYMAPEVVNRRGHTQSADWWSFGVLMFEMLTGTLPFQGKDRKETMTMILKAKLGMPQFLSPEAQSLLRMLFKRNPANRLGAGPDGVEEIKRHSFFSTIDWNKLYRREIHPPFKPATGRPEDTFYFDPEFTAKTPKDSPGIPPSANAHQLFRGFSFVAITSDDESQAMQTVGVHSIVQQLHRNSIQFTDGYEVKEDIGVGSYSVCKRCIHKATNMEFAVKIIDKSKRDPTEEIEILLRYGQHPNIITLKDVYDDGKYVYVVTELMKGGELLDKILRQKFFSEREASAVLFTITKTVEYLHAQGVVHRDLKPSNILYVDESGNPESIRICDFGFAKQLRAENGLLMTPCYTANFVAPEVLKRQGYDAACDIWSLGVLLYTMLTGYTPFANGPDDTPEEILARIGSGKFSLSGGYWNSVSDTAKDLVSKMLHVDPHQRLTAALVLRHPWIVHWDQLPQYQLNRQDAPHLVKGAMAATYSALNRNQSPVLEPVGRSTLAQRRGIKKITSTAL

With `COc1cc2ncn(-c3cc(O[C@@H](C)c4ccccc4Cl)c(C(N)=O)s3)c2cc1OC`, the inhibition in test [1] is 2.84%; in test [2], 4.96%; in [3], 4.78%; in test [4], 3.4%; in test [5], 4.72%; in test [6], 4.02%. Moreover, the inhibition came to 5.22% in test [7]; 3.8% in test [8]; 3.91% in [9]; 2.15% in [10]; 3.27% in test [11]; 3.27% in test [12]. The inhibition in test [13] was 5.4%; in test [14] it was 1.94%; in test [15] it was 4.51%; in test [16] it was 1.79%; in test [17] it was 5.13%; in [18], 3.03%. Moreover, the results for the inhibition in [19] and in [20] were 6.66% and 1.81%, respectively.
Regarding `CCN1CCC(CC(=O)Nc2n[nH]c3nc(-c4cccs4)c(Br)cc23)CC1`, the inhibition in test [1] was -1.32%; in [2], -2.16%; in test [3], -0.88%; in [4], -1.47%; in test [5] it was -0.36%; in test [6], -0.23%. Besides, the inhibition in test [7] was 1.17%; in test [8] it was -0.98%; in [9] it was 0.48%; in test [10], 0.12%; in test [11] it was -0.45%; in [12], -0.91%. Also, the inhibition is 0.3% in test [13]; -1.31% in [14]; -0.49% in test [15]; -0.78% in test [16]; -0.3% in test [17]; -1.79% in test [18]. Further, the figures for the inhibition in test [19] and in test [20] were 0.38% and -1.6%, respectively.
With `CCn1c(-c2nonc2N)nc2c(C#CC(C)(C)O)nc(CN3CCCC3)cc21`, the inhibition in [1] came to 6.86%; in test [2] it was 1.31%; in [3], 6.41%; in [4], 4.4%; in [5], 10.7%; in test [6] it was 5.6%. For the same molecule, the inhibition was 37.8% in test [7]; 10.5% in test [8]; 42% in test [9]; 0.15% in test [10]; 0.94% in [11]; 0.14% in test [12]. Besides, the inhibition was 1.51% in [13]; 2.05% in test [14]; 1.13% in [15]; 1.08% in test [16]; 2.37% in [17]; -0.08% in [18]. Further, the inhibition is 0.59% in test [19] and 0.28% in [20].

The values above are taken from ChEMBL document CHEMBL1961873, “Compounds: GSK PKIS; Assays: Nanosyn kinase panel” (2012).
